Measurements published in PubChem BioAssay AID1159580 (chemical genetic matrix, 2015).
“And” between values parts separate entries of the source, which are not always exact repeats. Identical values can stand only once. The campaign covered roughly 5,500 compounds. About 2,000 (36%) were called active. Another 18% or so got no clear call; they are omitted. Cut-off read from the data, not from the text of the source: active = normalized growth mostly below about 0.91 (no sharp cut-off); inconclusive = no clear call, values can overlap the other calls; inactive = mostly above about 0.92. The list shows a part of the results.

Assay: chemical genetic growth profiling, strain panel (AID 1159580);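 note: tested at 20 µM; growth read once vehicle control cultures reached saturation at 30 °C; 1 = growth at the plate median or of vehicle wells; lower values mean less growth of the strain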
Settings: growth OD

Measured: normalized growth

Nc1nc(N)c2nc(-c3ccccc3)c(N)nc2n1
inactive: S. cerevisiae deletion strains, locus YJR075W, strain HOC1, active compounds read low 1.01 | S. cerevisiae deletion strains, locus YKL009W, strain mrt4, active compounds read low 1.02 | S. cerevisiae deletion strains, locus YKL068W, active compounds read low 1 | S. cerevisiae deletion strains, locus YKL085W, strain MDH1 (second series), active compounds read low 1.01 | S. cerevisiae deletion strains, locus YKL085W, strain MDH1, active compounds read low 1.01 | S. cerevisiae deletion strains, locus YKL160W, strain elf1, active compounds read low 1 | S. cerevisiae deletion strains, locus YKL190W, strain CNB1, active compounds read low 1 | S. cerevisiae deletion strains, locus YKR001C, strain vps1, active compounds read low 1.02 | S. cerevisiae deletion strains, locus YKR026C, strain gcn3, active compounds read low 1.01 | S. cerevisiae deletion strains, locus YKR091W, strain srl3, active compounds read low 0.998 | S. cerevisiae deletion strains, locus YLL001W, strain dnm1, active compounds read low 1 | S. cerevisiae deletion strains, locus YLL026W, active compounds read low 0.999 | S. cerevisiae deletion strains, locus YLL041C, strain sdh2, active compounds read low 0.999 | S. cerevisiae deletion strains, locus YLR027C, strain aat2, active compounds read low 1.01 | S. cerevisiae deletion strains, locus YLR039C, strain RIC1, active compounds read low 1.04 | S. cerevisiae deletion strains, locus YLR058C, strain SHM2, active compounds read low 1 | S. cerevisiae deletion strains, locus YLR102C, strain apc9, active compounds read low 1.01 | S. cerevisiae deletion strains, locus YLR113W, strain HOG1, active compounds read low 1 | S. cerevisiae deletion strains, locus YLR221C, strain rsa3, active compounds read low 0.975 | S. cerevisiae deletion strains, locus YLR258W, strain gsy2, active compounds read low 0.999 | S. cerevisiae deletion strains, locus YLR262C, strain YPT6 (second series), active compounds read low 1.02 | S. cerevisiae deletion strains, locus YLR262C, strain YPT6, active compounds read low 1 | S. cerevisiae deletion strains, locus YLR268W, strain sec22, active compounds read low 1.05 | S. cerevisiae deletion strains, locus YLR320W, strain mms22, active compounds read low 0.99 | S. cerevisiae deletion strains, locus YLR330W, strain CHS5, active compounds read low 1.01 | S. cerevisiae deletion strains, locus YLR342W, strain FKS1 (second series), active compounds read low 1.02 | S. cerevisiae deletion strains, locus YLR342W, strain FKS1, active compounds read low 0.996 | S. cerevisiae deletion strains, locus YLR357W, strain rsc2, active compounds read low 1.01 | S. cerevisiae deletion strains, locus YLR370C, strain arc18, active compounds read low 0.995 | S. cerevisiae deletion strains, locus YLR371W, strain rom2, active compounds read low 1.01 | S. cerevisiae deletion strains, locus YLR384C, strain iki3, active compounds read low 1.01 | S. cerevisiae deletion strains, locus YLR418C, strain cdc73, active compounds read low 0.972 | S. cerevisiae deletion strains, locus YML016C, strain PPZ1, active compounds read low 0.999 | S. cerevisiae deletion strains, locus YML032C, strain rad52, active compounds read low 1.02 | S. cerevisiae deletion strains, locus YML120C, strain ndi1, active compounds read low 1.02 | S. cerevisiae deletion strains, locus YML124C, strain tub3, active compounds read low 1.01 | S. cerevisiae deletion strains, locus YMR058W, strain fet3, active compounds read low 1.01 | S. cerevisiae deletion strains, locus YMR078C, strain ctf18, active compounds read low 1 | S. cerevisiae deletion strains, locus YMR125W, strain sto1, active compounds read low 1 | S. cerevisiae deletion strains, locus YMR129W, active compounds read low 0.998 | S. cerevisiae deletion strains, locus YMR205C, strain PFK2, active compounds read low 1.01 | S. cerevisiae deletion strains, locus YMR223W, strain ubp8, active compounds read low 0.994 | S. cerevisiae deletion strains, locus YMR231W, strain pep5, active compounds read low 0.997 | S. cerevisiae deletion strains, locus YMR263W, strain SAP30, active compounds read low 1 and 0.995 | S. cerevisiae deletion strains, locus YMR307W, strain GAS1, active compounds read low 1.04 and 1.01 | S. cerevisiae deletion strains, locus YNL067W, strain RPL9B, active compounds read low 0.995 | S. cerevisiae deletion strains, locus YNL071W, strain lat1, active compounds read low 0.996 | S. cerevisiae deletion strains, locus YNL153C, strain GIM3, active compounds read low 1 | S. cerevisiae deletion strains, locus YNL175C, strain NOP13, active compounds read low 0.987 | S. cerevisiae deletion strains, locus YNL183C, strain NPR1, active compounds read low 0.933 | S. cerevisiae deletion strains, locus YNL197C, strain WHI3, active compounds read low 0.967 | S. cerevisiae deletion strains, locus YNL209W, strain ssb2, active compounds read low 1 | S. cerevisiae deletion strains, locus YNL224C, strain SQS1, active compounds read low 0.995 | S. cerevisiae deletion strains, locus YNL233W, strain BNI4, active compounds read low 1 | S. cerevisiae deletion strains, locus YNL248C, strain rpa49, active compounds read low 0.969 | S. cerevisiae deletion strains, locus YNL250W, strain rad50, active compounds read low 1 | S. cerevisiae deletion strains, locus YNL271C, strain bni1, active compounds read low 1.01 | S. cerevisiae deletion strains, locus YNL298W, strain CLA4, active compounds read low 1.03 | S. cerevisiae deletion strains, locus YNL307C, strain MCK1, active compounds read low 1.01 | S. cerevisiae deletion strains, locus YNL322C, strain KRE1 (second series), active compounds read low 1.01 | S. cerevisiae deletion strains, locus YNL322C, strain KRE1, active compounds read low 1 | S. cerevisiae deletion strains, locus YNR049C, strain mso1, active compounds read low 0.993 | S. cerevisiae deletion strains, locus YNR052C, strain pop2, active compounds read low 1.01 | S. cerevisiae deletion strains, locus YOL006C, strain TOP1, active compounds read low 1.02 | S. cerevisiae deletion strains, locus YOL012C, strain htz1 0.947 | S. cerevisiae deletion strains, locus YOL147C, strain pex11, active compounds read low 1.01 | S. cerevisiae deletion strains, locus YOR001W, strain rrp6, active compounds read low 1.01 | S. cerevisiae deletion strains, locus YOR061W, strain CKA2, active compounds read low 0.999 | S. cerevisiae deletion strains, locus YOR069W, strain VPS5, active compounds read low 1 | S. cerevisiae deletion strains, locus YOR070C, strain gyp1, active compounds read low 0.991 | S. cerevisiae deletion strains, locus YOR080W, strain dia2, active compounds read low 1.01 | S. cerevisiae deletion strains, locus YOR083W, strain WHI5 (second series), active compounds read low 0.969 | S. cerevisiae deletion strains, locus YOR083W, strain WHI5, active compounds read low 0.989 | S. cerevisiae deletion strains, locus YOR106W, strain vam3, active compounds read low 1.02 | S. cerevisiae deletion strains, locus YOR136W, strain idh2, active compounds read low 0.993 | S. cerevisiae deletion strains, locus YOR144C, strain elg1, active compounds read low 1.01 | S. cerevisiae deletion strains, locus YOR184W, strain ser1, active compounds read low 0.98 | S. cerevisiae deletion strains, locus YOR231W, strain MKK1, active compounds read low 1.01 | S. cerevisiae deletion strains, locus YOR265W, strain rbl2, active compounds read low 0.996 | S. cerevisiae deletion strains, locus YOR270C, strain vph1, active compounds read low 1.01 | S. cerevisiae deletion strains, locus YOR290C, strain snf2, active compounds read low 0.991 | S. cerevisiae deletion strains, locus YOR316C, strain cot1, active compounds read low 1.01 | S. cerevisiae deletion strains, locus YPL051W, strain arl3, active compounds read low 0.993 | S. cerevisiae deletion strains, locus YPL055C, strain LGE1, active compounds read low 1.02 | S. cerevisiae deletion strains, locus YPL078C, strain atp4, active compounds read low 1.01 | S. cerevisiae deletion strains, locus YPL106C, strain sse1, active compounds read low 0.995 | S. cerevisiae deletion strains, locus YPL240C, strain hsp82, active compounds read low 1 | S. cerevisiae deletion strains, locus YPL241C, strain CIN2, active compounds read low 1 and 0.998 | S. cerevisiae deletion strains, locus YPL256C, strain CLN2, active compounds read low 0.99 | S. cerevisiae deletion strains, locus YPR119W, strain clb2, active compounds read low 1 | S. cerevisiae deletion strains, locus YPR141C, strain kar3, active compounds read low 1.01 | S. cerevisiae deletion strains, locus YPR163C, strain tif3, active compounds read low 1.02 | S. cerevisiae deletion strains, locus YPR167C, strain met16, active compounds read low 1.01 | S. cerevisiae deletion strains, strain wtn01, active compounds read low 1.01 | S. cerevisiae strains, strain wild type, active compounds read low 0.997
